From PubChem
This excerpt belongs to a sample that is enriched for hits.
Dicer processing: inhibitors of Dicer pre-microRNA processing, primary screen, biochemical, cat-ELCCA, chemiluminescence; cat-ELCCA pre-miR-21 Dicer processing; active compounds read high; hit rate 6% among 47,000; AID 1347074, 2019; z-score at 25 µM; Endoribonuclease Dicer (Homo sapiens), Q9UPY3; in the data active means z-score above about 3, passing the limit was not always enough;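 further: plate controls were vehicle for no effect and no enzyme for full effect; higher signal means more uncleaved substrate so more Dicer inhibition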
An asterisk follows results filed as active.

SMILES	Dicer processing
CC(=O)Oc1ccc(C2C(C(=O)OCC(C)C)=C(C)NC3=C2C(=O)CC(c2cccs2)C3)cc1 (stereo unspecified)	0.7
CCOC(=O)c1c(CSC#N)oc2ccc(OC(C)=O)cc12	1.8
CC(=O)c1ccc(C#N)c(SCC(=O)c2ccccc2)n1	0.91
O=C(Nc1cccc(O)c1)c1cc2n(n1)C(C(F)(F)F)CC(c1ccco1)N2 (stereo unspecified)	3.3*
CCCCc1ccc(N=CNO)c(C)c1	4*
COc1ccc(OC)c(Sc2ccc(C(F)(F)F)cc2[N+](=O)[O-])c1	7.8*
COc1ccc(C(=O)c2ccccc2)c(O)c1	1.1
CCOC(=O)c1sc(=S)n(-c2cc(C)ccc2C)c1N	5.2*
Cc1ccc(S(=O)(=O)Nc2ccc3oc4ncccc4c(=O)c3c2)cc1	18
CC1=C(C)CC2C(=O)N(c3ccc(I)cc3)C(=O)C2C1 (stereo unspecified)	-1.2
CCOC(=O)c1ccc2nc(C)c(C)nc2c1	4.8*
COCCCN1C(=O)C(=O)/C(=C(/O)c2ccc(C)cc2)C1c1cc(OC)ccc1OC (stereo unspecified)	-2
CCOC(=O)NC(Nc1ccc(C)cc1)(C(=O)OCC)C(F)(F)F (stereo unspecified)	-0.51
CCOC(=O)c1sc(-c2ccccc2)nc1OCc1ccc(Cl)cc1	0.3
CN(C)/C=N/c1nnc(Sc2nc3c(Cl)cc(Cl)cc3s2)s1	-0.21
CC(=O)c1csc(Nc2c(C)cc(C)cc2C)n1	-0.05
Cc1ccc2nc(NC3=NCN(CC4CCCO4)CN3)nc(C)c2c1 (stereo unspecified)	2.1
CCOC(=O)c1cnc(NNS(=O)(=O)c2ccc(C#N)cc2)nc1C(F)(F)F	0.61
CCOC(=O)c1nn(-c2ccc(OC)cc2)c(=O)c2c(NC(C)=O)scc12	-1.5
Cc1nn2c3c(cnc2c1-c1ccc(Cl)cc1)C(=O)CC(c1cccs1)C3 (stereo unspecified)	-0.48
CCOC(=O)C1=C(C)NC2=C(C(=O)CC(c3ccccc3)C2)C1c1cc(C)sc1SC (stereo unspecified)	0.21
COc1ccc(C2/C(=C(\O)c3ccc(F)cc3)C(=O)C(=O)N2Cc2cccnc2)cc1OC (stereo unspecified)	0.5
O=c1[nH]c(-c2ccccn2)nc2c1CSCC2	-1.1
O=C(NC(=S)NCC1CC1)c1ccccc1	-0.16
CC(C)(CC(=O)O)CC(=O)Nc1ccc(Br)c(C(F)(F)F)c1	0.37
SMILES	Dicer processing
CSc1nnc2c(n1)OC(C)=Nc1ccccc1-2	0.37
CCOC(=O)c1ncoc1-c1ccc(Cl)cc1	-0.27
CCC12CN3CC(CC)(CN(C1)C3c1ccc(Br)cc1)C2=O (stereo unspecified)	-0.08
CSc1ccc([N+](=O)[O-])c(CS(=O)(=O)c2ccccc2)c1	-0.58
CC1(C)CC(=O)C=C(SCc2c(Cl)cccc2Cl)S1	0.78
O=C(NCCNc1ncc(C(F)(F)F)cc1Cl)C(F)(F)Sc1ccccc1	5*
COc1ccc(S(=O)(=O)N2CCN(Cc3ccsc3)CC2)cc1	-0.06
O=C(c1nn2c(C(F)(F)F)cc(-c3ccccc3)nc2c1Br)N1CCOCC1	-0.52
CCOC(=O)N/N=C/c1ccc(N(C)C)cc1Cl	0.93
O=C(CN1C2=NCCN2c2ccccc21)c1ccc(Cl)cc1	0
COc1ccc(OC)c(Nc2nc3nonc3nc2Nc2ccc(F)cc2)c1	4.1*
Cc1ccc(C2C3=C(Nc4c2c(=O)[nH]c(=O)n4C)c2ccccc2C3=O)cc1 (stereo unspecified)	2.2
CC(C)CC(NC(=O)Cc1ccsc1)C(=O)NNS(=O)(=O)c1ccc(Cl)cc1 (stereo unspecified)	12*
Cc1ccc2nc(NC3=NCN(C(C)C)CN3)nc(C)c2c1	0.47
CN1CCN(c2ncnc3sc4c(c23)CCCC4)CC1	3.1*
Cc1ccc(C)c(COc2c(-c3ccccc3)c(=O)n3c4c(cc(C)cc24)CCC3)c1	-7.8
COc1ccc(OC)c(CN2CCN(Cc3c[nH]c4ccccc34)CC2)c1	2.6
CCOc1cc(C(Nc2ccccn2)c2ccc3ccc(C)nc3c2O)ccc1OC (stereo unspecified)	0.5
CC(=O)c1c(C)nc(-c2ccc(C(F)(F)F)cc2)nc1SCc1ccccc1	-0.78
CSc1sc(NC(=O)Nc2cccc(C(F)(F)F)c2)cc1S(=O)(=O)C(C)C	3.3*
Clc1ccc(Cc2nc(-c3ccccc3)cs2)cc1	-0.36
CCOc1ccc(NC(=S)NC(c2ccccc2)c2ccccc2)cc1	-0.48
C=CCN1C(=O)/C(=C\c2ccc(OCc3ccccc3)cc2)N=C1c1ccccc1	0.88
Cn1c(CNc2nc3ccccc3n2CCN2CCCCC2)nc2ccccc21	-0.42
Cc1ccc2ccc(C(Nc3ccccn3)c3cccc(Cl)c3)c(O)c2n1 (stereo unspecified)	16*
